According to PubChem BioAssay (NCATS):
Inconclusive results are not listed. A number with no mark means an inactive call. Calls come from the whole dose curve; as a rule, active = well fitted cell-killing curve with a large enough effect; inconclusive = small, poorly fitted or top-dose-only effect; inactive = flat fitted curve, though single readings scatter.

Test: qHTS assay to identify small molecule inhibitors of chordoma cells - UCH-2 (AID 1259356)
Conditions: UCH-2 chordoma viability, CellTiter-Glo ATP luminescence, 48 h; series mostly up to 46.1 µM; activity change, negative = inhibition: at the top concentration
Text: NIH Chemical Genomics Center [NCGC]
Chordoma is a rare and slow growing tumor that can occur anywhere along the spine, from the base of the skull to the tailbone. Current treatment options for chordoma is surgery and radiation therapy for those who are not candidates for surgery. But chordomas tend to return in the same location or surrounding areas of the original tumor after surgery and/or radiation. Chemotherapy can slow down the progression of the tumor. As chordoma is slow growing, the general cytotoxic agents that kill fast growing cells are ineffective, and some patients have been reported to respond to molecularly targeted drugs.
NCATS Pharmaceutical Collection (NPC) containing approximately 3000 clinically approved and investigational drugs were used to screen at 15 concentrations in a chordoma cell lines, UCH-2, to identify small molecule compounds that can inhibit chordoma cell growth.
NCGC Assay Protocol Summary:
Human chordoma cell line UCH-2 was dispensed at 800 per well in 4uL of culture medium into white solid bottom 1536-well plates (Corning Life Sciences, Corning, NY) using a Multidrop Combi (Thermo Scientific, Waltham, MA) dispenser. The assay plates were incubated at 37 C and 5% CO2 for an overnight, and then 23nL of compounds dissolved in DMSO and positive control were transferred using a Pintool station (Wako, San Diego, CA). Compound treatment was followed by the addition of 1uL of the combination compounds (1uM Auranofin, 500nM each of Camptothecin, Doxorubicin, Rubitecan, and Topotecan) and assay medium to each well of the assay plates using Flying Reagent Dispenser (FRD, Aurora Discovery, San Diego, CA). The assay plates were incubated at 37 C and 5% CO2 for 48hr. Then 5uL of CellTiter-Glo reagent (Promega Corporation, Madison, WI) was added to each well of the assay plates using FRD. After 30min incubation at room temperature, the luminescence signal was quantified using a ViewLux plate reader (PerkinElmer, Shelton, CT).
% is set by controls: 0 for no effect and ±100 for the full control effect.

Structure (SMILES) | activity change, negative = inhibition
CC(C)CCCC(C)N (stereo not given) | 5.36%
CCOc1ccccc1OCCN[C@H](C)Cc1ccc(OC)c(S(N)(=O)=O)c1 | 2.54%
O=C1C(CCS(=O)c2ccccc2)C(=O)N(c2ccccc2)N1c1ccccc1 (stereo not given) | 1.97% [at 20.6 µM]
O=C(O)CCNC(=O)c1ccccc1 | 3.13%
CCCCC(CC)COC(=O)c1ccc(N(C)C)cc1 (stereo not given) | -3.3%
CC1(C)OC[C@@H]2O[C@@]3(C(=O)O)OC(C)(C)O[C@H]3[C@@H]2O1 | 6.11%
O=C1OC2(c3ccccc31)c1cc(Br)c(O)c(Br)c1Oc1c2cc(Br)c(O)c1Br | -23.3%
C=C[C@H]1CN2CC[C@H]1C[C@@H]2[C@@H](O)c1ccnc2ccc(OC)cc12 | 12.4%
COc1ccc(C(Cl)=C(c2ccc(OC)cc2)c2ccc(OC)cc2)cc1 | 6.52%
CCOC(=O)[C@H](CCc1ccccc1)N[C@@H](C)C(=O)N1[C@H](C(=O)O)C[C@@H]2CCC[C@@H]21 | -8.64%
O=C(CN1CCN(Cc2ccc3c(c2)OCO3)CC1)N1c2ccccc2Sc2ccccc21 | 4.32%
C#C[C@]1(O)CC[C@H]2[C@@H]3CCC4=Cc5oncc5C[C@]4(C)[C@H]3CC[C@@]21C | 3.09%
C/C=C/c1ccc(O)c(OC)c1 | 2.43%
CC1(COc2ccc(CC3SC(=O)NC3=O)cc2)CCCCC1 (stereo not given) | 3.12%
CN(C)CCOC(c1ccc(Cl)cc1)c1ccccn1 (stereo not given) | 18.1%
Cc1c(-c2ccccc2)oc2c(C(=O)OCCN3CCCCC3)cccc2c1=O | 0.275% [at 20.6 µM]
COc1cc(C(=O)N2CCCCCCC2)cc(OC)c1OC | 1.21%
CCNC(=O)NCc1cccc(Cl)c1 | -0.776%
C=C[C@H]1CN2CC[C@H]1C[C@H]2[C@H](O)c1ccnc2ccc(OC)cc12 | -3.47%
N=C(N)N1CCc2ccccc2C1 | 7.44%

Structure (SMILES) | activity change, negative = inhibition
CN1CCN(C2=Nc3ccccc3Sc3ccc(Cl)cc32)CC1 | 0.796%
N[C@H](C(=O)O)[C@@H](O)c1ccc(O)c(O)c1 | -2.39%
CCCCC(CC)CN1CN(CC(CC)CCCC)CC(C)(N)C1 (stereo not given) | 9.47% [at 20.6 µM]
CCCCCCCCCCC[C@@H](C[C@@H]1OC(=O)[C@H]1CCCCCC)OC(=O)[C@H](CC(C)C)NC=O | 3.91%
CCOC(=O)c1ccc(N)cc1 | 1.6% [at 20.6 µM]
O=C(O)CCc1nc2ccccc2[nH]1 | 18.2%
CCCCCCCC/C=C\CCCCCCCCN | 0.456%
Cc1cc(-c2ccccc2)nnc1NCCN1CCOCC1 | 2.32%
CN1CCN(C2=Nc3cc(F)ccc3Cc3ccccc32)CC1 | -2.35%
COc1ccc(S(=O)(=O)N2c3ccc(Cl)cc3[C@@](O)(c3ccccc3Cl)[C@H]2C(=O)N2CCC[C@@H]2C(N)=O)cc1OC | -0.334%
CN1CCc2cccc3c2[C@H]1Cc1ccc(O)c(O)c1-3 | 7.83%
CC(=O)OC[C@H]1O[C@@H](n2ncc(=O)[nH]c2=O)[C@H](OC(C)=O)[C@@H]1OC(C)=O | 16.7%
CC(=O)O[C@]1(C(C)=O)CC[C@H]2[C@@H]3C=C(C)C4=CC(=O)CC[C@]4(C)[C@H]3CC[C@@]21C | 0.857% [at 20.6 µM]
CCc1nn(CCCN2CCN(c3cccc(Cl)c3)CC2)c(=O)n1CCOc1ccccc1 | 2.85%
Cl/C(=C\n1cncn1)c1ccc(Cl)cc1Cl | -3.68%
Cn1c(=O)c2[nH]c(Br)nc2n(C)c1=O | 5.78%
Oc1c(Cl)cc(Cl)c(Cl)c1Cc1c(O)c(Cl)cc(Cl)c1Cl | -16%
CC(=O)Nc1ccc(OC(=O)c2ccccc2OC(C)=O)cc1 | 0.669%
CC(O)Cn1cnc2c1c(=O)n(C)c(=O)n2C (stereo not given) | -1.21% [at 20.6 µM]
CC(=O)NC(=O)c1ccccc1O | -10.7%
